Source: PubChem BioAssay AID434955 (Southern Research Specialized Biocontainment Screening …, 2010)
Hit rate of the full screen: of about 330,000 compounds, about 880 (0.27%) were called active. Another 1% or so got no clear call; they are omitted. How the calls were made is not given here. These entries were drawn from the full list.

Test: beta-lactam sensitization of Mtb H37Rv, H37Rv (AID 434955);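 further: growth measured after seven days incubation then overnight dye step; 0% = bacteria only wells and 100% = bacteria with antibiotic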
Details: M. tuberculosis H37Rv growth with meropenem, percent inhibition, at 25 µM
[1] = measured here: primary screen without meropenem

Row | SMILES | inhibition (stronger effect = higher value) | inhibition [1] [%]
1 | CSc1ccc(CN2C(=O)NC3(CCCCCC3)C2=O)cc1 | 19.2% (inactive) | 5.94
2 | CCN(CC)CCNCC(=O)Nc1ccc(Oc2ccccc2)cc1 | -3.27% (inactive) | 3.64
3 | COc1ccc(N2CCN(C(=O)CCNC(=O)c3ccc(Br)cc3)CC2)cc1 | -10.2% (inactive) | -3.75
4 | O=C(NCc1ccccc1)C(c1ccco1)N(C(=O)c1csnn1)c1ccccc1F (centres undefined) | -3.66% (inactive) | -4.47
5 | COc1ccccc1CN1CC(C(=O)NCCc2cn[nH]c2)CCC1=O (centres undefined) | -1.38% (inactive) | 3.44
6 | CC1=NCCN1S(=O)(=O)c1ccc(Br)c(C)c1 | 5.04% (inactive) | 10.8
7 | Cn1c(SCC(=O)N2CCOCC2)nnc1-c1ccc(NC(=O)c2ccccc2F)cc1 | -1.25% (inactive) | -0.23
8 | Cc1ccc(S(=O)(=O)N(C)CC(=O)OCC(=O)N2CC(=O)Nc3ccccc32)cc1 | -3.86% (inactive) | -0.77
9 | Cc1csc(Nc2ccc(Cl)cc2)[n+]1-c1ccc(Cl)cc1 | 5.09% (inactive) | -4.07
10 | C=CCC(NCc1ccco1)c1ccc(OC)cc1 (centres undefined) | -0.53% (inactive) | -3.95
11 | CCCc1ccc(-c2c(C)sc(NC(=O)c3ccnn3C)c2C#N)cc1 | 15.9% (inactive) | -4.16
12 | N#Cc1ccc(OCCN2C(=O)NC3(CCSC3)C2=O)cc1 (centres undefined) | -7.2% (inactive) | -8.16
13 | CN(C)CCn1c2c(c(SCC(=O)Nc3ccccc3C(F)(F)F)nc1=O)CCCC2 | -6.06% (inactive) | -5.4
14 | O=C(NCCc1ccccc1)C1CCC(Cn2c(=O)c3ccccc3n(Cc3cccnc3)c2=O)CC1 (centres undefined) | 19.4% (inactive) | 2.41
15 | O=S(=O)(NCC1CC1)c1ccc(F)c(Cl)c1 | -3.45% (inactive) | 1.07
16 | O=C(Nc1ccccc1Cl)/C(Cl)=C(\Cl)S(=O)c1ccccc1 (centres undefined) | 100% (inactive) | 100
17 | O=C(Oc1c(-c2ccco2)oc2ccccc2c1=O)c1cccnc1 | 92.5% (inactive) | 91.2
18 | Cc1ccc(OCC(=O)Oc2ccccc2[N+](=O)[O-])cc1 | -3.48% (inactive) | -11.4
19 | O=C1NC2(CCCCC2)N=C1c1ccccc1 | -10.1% (inactive) | -2.99
20 | Cc1cc(NC(=O)c2ccccc2C)no1 | -1.93% (inactive) | 3.81
21 | Cc1n[nH]c(=O)c2c(NC(=O)CSc3cc(Cl)ccc3Cl)oc(C)c12 | -5.41% (inactive) | -1.99
22 | CC(C)C(=O)Nc1nnc(SCC(=O)N2C(C)CCCC2C)s1 (centres undefined) | 0.21% (inactive) | 10.7
23 | Cc1ccc2c(c1)-c1c(ssc1=S)C(C)(C)N2C(=O)CN1C(=O)c2ccccc2C1=O | -4.41% (inactive) | -1.91
24 | CC1Sc2ccc(C(=O)NCc3ccccc3Cl)cc2NC1=O (centres undefined) | 6.05% (inactive) | 2.96
25 | COc1cc(C2C(C(=O)OCCC#N)=C(C)NC3=C2S(=O)(=O)c2ccccc23)cc(OC)c1OC (centres undefined) | 4.16% (inactive) | 1.07
26 | COc1ccc(-c2cc(=O)oc3cc(OC(C)C(=O)Nc4ccc(CN5CCOCC5)cc4)ccc23)cc1 (centres undefined) | 98.4% (inactive) | 96.8

Row | SMILES | inhibition (stronger effect = higher value) | inhibition [1] [%]
27 | CC(Sc1nnc2c(n1)C1CCC2(C)C1(C)C)C(=O)Nc1ccccc1 (centres undefined) | -4.99% (inactive) | -6.12
28 | Nn1c(SCC(=O)Nc2ccc3c(c2)CCC3)nnc1C1CC1 | -4.28% (inactive) | -7.87
29 | C/C=C(\C)C(=O)NCCN1C2=NC[C@H](Cc3ccc(O)cc3)N2C[C@@H]1Cc1ccc(OC)cc1 | -14.9% (inactive) | -6
30 | CSCCC(Nc1ccc(S(=O)(=O)N2CCOCC2)cc1[N+](=O)[O-])C(=O)OCC(=O)N(C(C)C)C(C)C (centres undefined) | 3.64% (inactive) | 2.01
31 | CCCCC(C(=O)NC(C)(C)C)N(Cc1ccccc1)C(=O)c1snc(C(N)=O)c1N (centres undefined) | -2.34% (inactive) | 4.81
32 | Fc1ccc2c(c1)C(c1cccnc1)=NNC(c1cccs1)=N2 | 31% (inactive) | 4.96
33 | Cc1ccc(-c2csc(NC(=O)C3=COCCO3)n2)cc1C | 92.7% (inactive) | 99.3
34 | CN(CC(=O)Nc1ccc(S(=O)(=O)N2CCCC2)cc1)Cc1ccc(Cl)c(Cl)c1 | 1.99% (inactive) | 0.57
35 | C=C(C)c1cccc(C(C)(C)NC(=O)N2CCN(c3ncccn3)CC2)c1 | -9.15% (inactive) | -8.65
36 | O=C1C=C(c2ccnc3cc(Cl)ccc23)C[C@@H](c2ccc3c(c2)OCO3)C1 | 52.4% (inactive) | 50.9
37 | CCc1ccc(/C=N/NC(=O)c2ccc(OC3CCCC3)cc2)s1 | 2.88% (inactive) | 3.87
38 | Cc1ccc(-n2cc(CN(C)Cc3nccn3C)c(-c3cccc(C)c3)n2)cc1 | 98.9% (inactive) | 99.4
39 | O=C(NC(=S)N1CCN(Cc2ccccc2)CC1)c1ccccc1 | 36.8% (inactive) | -3.71
40 | CC(OC(=O)CN1C(=O)C2CCCCC2C1=O)C(=O)Nc1ncc(Cl)cc1Cl (centres undefined) | -4.66% (inactive) | 4.44
41 | C/C(Cc1ccccc1)=N\NC(=O)CNC(=O)c1ccccc1Cl | -6.3% (inactive) | 2.92
42 | CCc1cccc(C)c1NC(=O)COC(=O)Cc1ccsc1 | -1.39% (inactive) | 2.58
43 | O=S(=O)(c1ccc(F)cc1)N1CCN=C1SCc1cccc(F)c1 | 9.8% (inactive) | 11.2
44 | NC(=O)C1CCN(C(=O)/C(=C/c2ccco2)NC(=O)c2ccccc2)CC1 | -2.14% (inactive) | -8.97
45 | CCCCNCc1ccc(SC)cc1 | -3.24% (inactive) | -0.62
46 | O=C1CC(=O)Nc2cc(S(=O)(=O)N3CCN(c4cccc(C(F)(F)F)c4)CC3)ccc2N1 | -1.42% (inactive) | 4.41
47 | Cc1ccc(N2C(=O)CC(NCc3ccc4c(c3)OCO4)C2=O)cc1Cl (centres undefined) | -7.15% (inactive) | 0.64
48 | COc1cc(NC(=S)N2CCCC(C)C2)cc(OC)c1OC (centres undefined) | 0.37% (inactive) | 3.47
49 | CCOc1ccc(NC(=O)C(C)N2C(=O)c3ccccc3C2=O)cc1 (centres undefined) | -0.05% (inactive) | 0.73
50 | CC(C)NS(=O)(=O)c1ccc(CCC(=O)N2CCOCC2)cc1 | -4.86% (inactive) | -6.67
51 | CC(=O)OCCC(C)C | -5.13% (inactive) | -1
52 | CCOC(=O)c1cn[nH]c1NC(=S)Nc1ccccc1 | -8.22% (inactive) | -3.62
